Assay results taken from PubChem BioAssay AID1159580 (chemical genetic matrix, 2015).
In all, about 5,500 compounds went through this assay and about 2,000 (36%) were called active. Inconclusive results (about 18%) are left out. Rule as the data show it: active = normalized growth mostly below about 0.91 (no sharp cut-off); inconclusive = no clear call, values can overlap the other calls; inactive = mostly above about 0.92. The list shows a part of the results.

Assay: chemical genetic growth profiling, strain panel (AID 1159580);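 also: tested at 20 µM; growth read once vehicle control cultures reached saturation at 30 °C; 1 = growth at the plate median or of vehicle wells; lower values mean less growth of the strain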
Details: growth OD

Measured: normalized growth

CCCc1c(OCCCCc2nn[nH]n2)ccc(C(C)=O)c1O
inactive: S. cerevisiae deletion strains, locus YAL013W, strain DEP1, stronger effect = lower value 1.01 | S. cerevisiae deletion strains, locus YBR021W, strain FUR4, stronger effect = lower value 1.03 | S. cerevisiae deletion strains, locus YBR229C, strain ROT2, stronger effect = lower value 1.01 | S. cerevisiae deletion strains, locus YCL029C, strain bik1, stronger effect = lower value 0.997 | S. cerevisiae deletion strains, locus YDL035C, strain GPR1, stronger effect = lower value 1.02 | S. cerevisiae deletion strains, locus YDL074C, strain BRE1, stronger effect = lower value 1.06 | S. cerevisiae deletion strains, locus YDL101C, strain DUN1, stronger effect = lower value 1.02 | S. cerevisiae deletion strains, locus YDL134C, strain PPH21, stronger effect = lower value 1.01 | S. cerevisiae deletion strains, locus YDL185W, strain tfp1, stronger effect = lower value 0.968 | S. cerevisiae deletion strains, locus YDL192W, strain arf1, stronger effect = lower value 0.995 | S. cerevisiae deletion strains, locus YDR101C, strain arx1, stronger effect = lower value 0.991 | S. cerevisiae deletion strains, locus YDR150W, strain NUM1, stronger effect = lower value 1.01 | S. cerevisiae deletion strains, locus YDR162C, strain NBP2, stronger effect = lower value 1.01 | S. cerevisiae deletion strains, locus YDR318W, strain mcm21, stronger effect = lower value 0.993 | S. cerevisiae deletion strains, locus YDR388W, stronger effect = lower value 0.993 | S. cerevisiae deletion strains, locus YDR502C, strain sam2, stronger effect = lower value 1.01 | S. cerevisiae deletion strains, locus YEL061C, strain CIN8, stronger effect = lower value 1.01 | S. cerevisiae deletion strains, locus YER110C, stronger effect = lower value 0.977 | S. cerevisiae deletion strains, locus YER155C, strain BEM2, stronger effect = lower value 1.01 | S. cerevisiae deletion strains, locus YER167W, strain BCK2, stronger effect = lower value 1.01 | S. cerevisiae deletion strains, locus YGL078C, strain dbp3, stronger effect = lower value 0.996 | S. cerevisiae deletion strains, locus YGL086W, strain mad1, stronger effect = lower value 1 | S. cerevisiae deletion strains, locus YGL248W, strain PDE1, stronger effect = lower value 1.01 | S. cerevisiae deletion strains, locus YGR078C, strain PAC10, stronger effect = lower value 1.01 | S. cerevisiae deletion strains, locus YGR135W, strain pre9, stronger effect = lower value 1 | S. cerevisiae deletion strains, locus YGR229C, strain SMI1, stronger effect = lower value 1.03 | S. cerevisiae deletion strains, locus YGR252W, strain gcn5, stronger effect = lower value 0.934 | S. cerevisiae deletion strains, locus YHR030C, strain SLT2, stronger effect = lower value 1.01 | S. cerevisiae deletion strains, locus YHR079C, strain IRE1 (second series), stronger effect = lower value 0.992 | S. cerevisiae deletion strains, locus YHR094C, strain hxt1, stronger effect = lower value 0.992 | S. cerevisiae deletion strains, locus YHR129C, strain ARP1, stronger effect = lower value 1.01 | S. cerevisiae deletion strains, locus YHR200W, strain rpn10, stronger effect = lower value 0.987 | S. cerevisiae deletion strains, locus YIL066C, strain RNR3, stronger effect = lower value 1.02 | S. cerevisiae deletion strains, locus YIL073C, strain SPO22, stronger effect = lower value 1.03 | S. cerevisiae deletion strains, locus YIL125W, strain kgd1, stronger effect = lower value 1 | S. cerevisiae deletion strains, locus YIR030C, strain dcg1, stronger effect = lower value 0.995 | S. cerevisiae deletion strains, locus YJL095W, strain BCK1, stronger effect = lower value 1.02 | S. cerevisiae deletion strains, locus YJL134W, strain LCB3, stronger effect = lower value 1.01 | S. cerevisiae deletion strains, locus YJL168C, strain set2, stronger effect = lower value 0.993 | S. cerevisiae deletion strains, locus YJL187C, strain SWE1 (second series), stronger effect = lower value 1.01 | S. cerevisiae deletion strains, locus YJR043C, strain POL32, stronger effect = lower value 0.984 | S. cerevisiae deletion strains, locus YJR075W, strain HOC1, stronger effect = lower value 1.02 | S. cerevisiae deletion strains, locus YKL009W, strain mrt4, stronger effect = lower value 1.02 | S. cerevisiae deletion strains, locus YKL068W, stronger effect = lower value 0.999 | S. cerevisiae deletion strains, locus YKL085W, strain MDH1 (second series), stronger effect = lower value 0.999 | S. cerevisiae deletion strains, locus YKL085W, strain MDH1, stronger effect = lower value 0.999 | S. cerevisiae deletion strains, locus YKL190W, strain CNB1, stronger effect = lower value 1.01 | S. cerevisiae deletion strains, locus YKR001C, strain vps1, stronger effect = lower value 0.957 | S. cerevisiae deletion strains, locus YLR039C, strain RIC1, stronger effect = lower value 1.05 | S. cerevisiae deletion strains, locus YLR058C, strain SHM2, stronger effect = lower value 1.01 | S. cerevisiae deletion strains, locus YLR102C, strain apc9, stronger effect = lower value 0.997 | S. cerevisiae deletion strains, locus YLR262C, strain YPT6, stronger effect = lower value 1.08 | S. cerevisiae deletion strains, locus YLR268W, strain sec22, stronger effect = lower value 0.994 | S. cerevisiae deletion strains, locus YLR330W, strain CHS5, stronger effect = lower value 1.01 | S. cerevisiae deletion strains, locus YLR342W, strain FKS1 (second series), stronger effect = lower value 0.975 | S. cerevisiae deletion strains, locus YLR371W, strain rom2, stronger effect = lower value 0.989 | S. cerevisiae deletion strains, locus YLR418C, strain cdc73, stronger effect = lower value 0.984 | S. cerevisiae deletion strains, locus YML016C, strain PPZ1, stronger effect = lower value 1.01 | S. cerevisiae deletion strains, locus YML032C, strain rad52, stronger effect = lower value 0.995 | S. cerevisiae deletion strains, locus YML124C, strain tub3, stronger effect = lower value 0.996 | S. cerevisiae deletion strains, locus YMR078C, strain ctf18, stronger effect = lower value 0.994 | S. cerevisiae deletion strains, locus YMR223W, strain ubp8, stronger effect = lower value 0.991 | S. cerevisiae deletion strains, locus YMR263W, strain SAP30, stronger effect = lower value 1.01 | S. cerevisiae deletion strains, locus YMR307W, strain GAS1, stronger effect = lower value 1.01 | S. cerevisiae deletion strains, locus YNL067W, strain RPL9B, stronger effect = lower value 1.01 | S. cerevisiae deletion strains, locus YNL128W, strain TEP1, stronger effect = lower value 1.01 | S. cerevisiae deletion strains, locus YNL153C, strain GIM3, stronger effect = lower value 1.01 | S. cerevisiae deletion strains, locus YNL233W, strain BNI4, stronger effect = lower value 1.01 | S. cerevisiae deletion strains, locus YNL250W, strain rad50, stronger effect = lower value 0.996 | S. cerevisiae deletion strains, locus YNL271C, strain bni1, stronger effect = lower value 0.997 | S. cerevisiae deletion strains, locus YNL298W, strain CLA4, stronger effect = lower value 0.997 | S. cerevisiae deletion strains, locus YNL307C, strain MCK1, stronger effect = lower value 0.993 | S. cerevisiae deletion strains, locus YNL322C, strain KRE1, stronger effect = lower value 1.01 | S. cerevisiae deletion strains, locus YNR052C, strain pop2, stronger effect = lower value 0.981 | S. cerevisiae deletion strains, locus YOL006C, strain TOP1, stronger effect = lower value 1.09 | S. cerevisiae deletion strains, locus YOL012C, strain htz1 1.54 | S. cerevisiae deletion strains, locus YOL147C, strain pex11, stronger effect = lower value 0.989 | S. cerevisiae deletion strains, locus YOR061W, strain CKA2, stronger effect = lower value 1.01 | S. cerevisiae deletion strains, locus YOR069W, strain VPS5, stronger effect = lower value 1 | S. cerevisiae deletion strains, locus YOR136W, strain idh2, stronger effect = lower value 0.986 | S. cerevisiae deletion strains, locus YOR144C, strain elg1, stronger effect = lower value 0.994 | S. cerevisiae deletion strains, locus YOR184W, strain ser1, stronger effect = lower value 0.992 | S. cerevisiae deletion strains, locus YOR316C, strain cot1, stronger effect = lower value 1 | S. cerevisiae deletion strains, locus YPL055C, strain LGE1, stronger effect = lower value 1.03 | S. cerevisiae deletion strains, locus YPL241C, strain CIN2, stronger effect = lower value 1 | S. cerevisiae deletion strains, locus YPR119W, strain clb2, stronger effect = lower value 0.992 | S. cerevisiae deletion strains, locus YPR141C, strain kar3, stronger effect = lower value 1.01 | S. cerevisiae deletion strains, locus YPR163C, strain tif3, stronger effect = lower value 0.986 | S. cerevisiae deletion strains, locus YPR167C, strain met16, stronger effect = lower value 0.992 | S. cerevisiae deletion strains, strain wtn01, stronger effect = lower value 0.993 | S. cerevisiae strains, strain wild type, stronger effect = lower value 1.01
